Laboratory results: PubChem BioAssay (NCI)
Where “and” joins values, the source holds several entries; their conditions need not be identical. Equal values may be shown once. About 79,000 compounds went through this panel and 15% of them were active in at least one assay; those are over-represented in the sample as a whole. Unmarked numbers belong to inactive results. Calls of active or inactive are those of the source. Cut-off read from the data, not from the text of the source: active = growth inhibition above about 70%; inactive = the rest.

Test: NCI Yeast Anticancer Drug Screen. Data for the mec2-1 strain (AID 157)
Conditions: S. cerevisiae mec2-1 strain, hits give high values
Method: Growth inhibition of yeast strains with defined genetic alterations is measured as a screen for potential anti-cancer activity. Selected strains with alterations in DNA damage repair or cell cycle control were exposed to compounds and growth inhibition was measured relative to vehicle treated controls. The strain used in this assay is mec2-1

[1] = at 5.0 µM (retest, dose inferred, filed as 0.5)
[2] = at 50.0 µM (retest, dose inferred, filed as 5.0)

| SMILES | growth inhibition [1] | growth inhibition [2] | growth inhibition (at 50.0 µM) |
| --- | --- | --- | --- |
| C=C1C(=O)OC2CC1C(OC(=O)/C=C/c1ccccc1)C/C(C)=C/CC/C(C)=C/CCC2(C)O (stereo not given) | 54% | 96% (active) | 81.7% (active) |
| COc1cc(-c2ccc(-[n+]3nc(-c4ccc([N+](=O)[O-])cc4)nn3-c3ccc([N+](=O)[O-])cc3)c(OC)c2)ccc1-[n+]1nc(-c2ccc([N+](=O)[O-])cc2)nn1-c1ccc([N+](=O)[O-])cc1 | 98% (active) | 98% (active) | 91.4% (active) |
| CCOC(=O)c1[nH]c(C#N)c(C(=O)OCC)c1C | 1% | 23% | 26.4% |
| CCOc1ccc2c(c1)/C(=C\C=C\C1CC(C)C3CC(OCC)CCC3N1CC)CC(C)N2CC (stereo not given) | -1% | 88% (active) | 88.2% (active) |
| Clc1ccc(-n2ncc3c(NCCCN4CCOCC4)ncnc32)cc1 | 6% | 70% (active) | 62.1% |
| COCc1c(C#N)c(Cl)nc(C)c1[N+](=O)[O-] | 7% | 90% (active) |  |
| Oc1ccccc1N=Cc1ccccc1 | 13% | 35% | 44.2% |
| COC(=O)[C@]1(C)CCC[C@]2(C)c3ccc(C(C)C)cc3C(=O)[C@@H](Br)[C@@H]12 | -2% | 46% | 51.9% |
| N#CC(=C1SCS1)[N+](=O)[O-] | 98% (active) | 100% (active) | 92.4% (active) |
| Nc1ccc(-c2ccc(N)c(S(=O)(=O)O)c2)cc1S(=O)(=O)O | 4% | 12% | -9% |
| CN(C)CCN(C)CC(C)(C)C(=O)/C=C/c1ccc(Cl)c(Cl)c1 | 4% | 99% (active) | 78.1% (active) |
| CCOC(=O)C1=C(C)NC(=O)NC1c1ccccc1 (stereo not given) |  |  | 15.1% and -20.2% |
| Cc1c2cc(O)c(=O)cc-2oc2cc(O)c(O)cc12 |  |  | 29.6% and 6.2% |
| Cc1ccc(S(=O)(=O)Nc2cc(=O)[nH]c3c2CCC3)cc1 |  |  | -4.75% and 18.3% |
| O=C(O)CN(CCO)CCO |  |  | 7.65% and -16.6% |
| N#CC1OC1c1cccc[n+]1[O-] (stereo not given) |  |  | -7.8% and -3.3% |
| CCOC(=O)C(NC(C)=O)C(C)=O (stereo not given) |  |  | -7% and -5.65% |
| O=[N+]([O-])c1ccc(NCS(=O)(=O)O)cc1 |  |  | -14.3% and -7.9% |
| NC(N)=S |  |  | -2.4% and -11.8% |
